According to PubChem BioAssay (NCI):
About 83,000 compounds went through this panel and 20% of them were active in at least one assay; those are over-represented in the sample as a whole.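 Single-concentration screen, 48 h exposure, 96-well plates. Endpoint: percent growth. Below 10 = active.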 A number with no mark means an inactive call. Activity calls are given as the source filed them.

Tests used:
Assay in all cases: NCI-60 one-dose screen, 48 h (100 = growth as untreated, 0 = no growth, -100 = all killed)
Conditions in all cases: 10 µM unless noted
[1] = tested on: NCI-H23 lung
[2] = tested on: NCI-H226 lung
[3] = tested on: NCI-H322M lung
[4] = tested on: HOP-62 NSCLC
[5] = tested on: NCI-H460 lung
[6] = tested on: HOP-92 NSCLC
[7] = tested on: A549/ATCC NSCLC
[8] = tested on: 786-0 renal
[9] = tested on: COLO 205 colon

SMILES | growth [1] | growth [2] | growth [3] | growth [4] | growth [5] | growth [6] | growth [7] | growth [8] | growth [9]
c1ccc(-c2nc(Nc3nccnn3)c3ccccc3n2)cc1 | 90.4% | 87.5% | 98.1% | 99.8% | 101% | 105% | 102% | 96.9% | 107%
O=C(O)CNC(=O)C1(N2C(=O)c3ccccc3C2=O)CCCC1 | 101% | 96.7% | 106% | 110% | 113% | 124% | 99% | 94.1% | 112%
O=CN1N=C(c2ccc(Cl)cc2)CC1c1cccc(Nc2ccnc3cc(Cl)ccc23)c1 (stereo not given) | 11.6% | 24.4% | 42.4% | 8.16% (active) | 11.1% | 21.5% | 20.9% | 20.5% | -26.9% (active)
CCOc1cc(/C=C/C(=O)C(C(=O)/C=C/c2ccc(OC(=O)CNc3nnc(C)s3)c(OCC)c2)C(=O)CNc2nnc(C)s2)ccc1OC(=O)CNc1nnc(C)s1 | -2.16% (active) | -14.8% (active) | 6.22% (active) | 3.59% (active) | -46.8% (active) | -25.6% (active) | 8.11% (active) | -73.7% (active) | -55% (active)
COc1cccc(-c2nc(-c3ccc(N)cc3)co2)c1 | 106% | 94.2% | 102% | 108% | 115% | 86.8% | 84.9% | 94.4% | 141%
CC1CN(CC(O)c2ccc(Br)cc2)CCO1 (stereo not given) | 104% | 109% | 107% | 108% | 108% | 82.5% | 102% | 102% | 98.1%
O=C(C(=O)c1cc(Br)ccc1O)c1cc(Br)ccc1O | 19.8% | 90.9% | 67.6% | 50.3% | 39% | 25.4% | 50.7% | 61.2% | 100%
COc1cc(-c2nc3sc4c(c3c(=O)[nH]2)CCCCCC4)cc(OC)c1OC | 22.3% | 60.9% | 39% | 29.6% | 8.85% (active) | 42.7% | 25.8% | 40.7% | -24.2% (active)
COc1cc(/C=C/c2cc(/C=C/c3ccc(O)c(OC)c3)n(C(=O)Cc3ccccc3)n2)ccc1O | 1.94% (active) | 13.7% | 9.62% (active) | 2.82% (active) | 4.69% (active) | -0.112% (active) | 4.22% (active) | 10.2% | -64.3% (active)
CCOC(CNCc1cc(C)c2[nH]c3ccccc3c2c1C)OCC | 82.2% | 70% | 83.2% | 98.1% | 89.1% | 64.1% | 81% | 65% | -25.4% (active)
CN(C)c1ccc(-c2nc3ncc(Br)cc3o2)cc1 | 87.5% | 97.9% | 90.2% | 91.9% | 109% | 61.8% | 103% | 86.5% | 81.3%
NC(=N\N=C/Cc1ccccc1)/C(N)=N\N=C\Cc1ccccc1 | 104% | 104% | 117% | 113% | 112% | 109% | 101% | 112% | 117%
CCCCCCCCCCNCCSS(=O)(=O)O | 86.2% | 102% | 76.7% | 100% | -62.7% (active) | 93.3% | 69.7% | 87.6% | 116%
C=CCN(/C=C/CN(CC=C)CC=C)CC=C | 108% | 95.7% | 96.7% | 97.7% | 105% | 91.2% | 99.6% | 104% | 107%
C/C(=C\CCc1ccoc1)CC/C=C(\C)CCCC1COC(=O)C1 (stereo not given) | 106% | 104% | 88.9% | 96.9% | 98.8% | 88% | 97% | 101% | 109%
c1ccc(-c2n(Cc3ccc4ccccc4c3)cc[n+]2Cc2ccc3ccccc3c2)cc1 | -38.7% (active) | -9.03% (active) | 8.84% (active) | -44.8% (active) | -78.5% (active) | -69.6% (active) | 12.5% | -80.7% (active) | -79.1% (active)
O=C(CSc1ncc(-c2ccccc2)n1-c1ccccc1)Nc1ccc(-c2nc3ccccc3s2)cc1 | 62.6% | 103% | 90.1% | 73.1% | 36.3% | 95.6% | 20.3% | 69.8% | 103%
O=C1OC(Oc2ccccc2)(c2ccccc2)c2ccccc21 (stereo not given) | 105% | 107% | 128% | 106% | 99.1% | 88% | 95% | 101% | 112%
O=C(Nc1nn2c(-c3cc(C(F)(F)F)cc(C(F)(F)F)c3)nnc2s1)C1CCCC1 | -2.97% (active) | 9.1% (active) | 4.33% (active) | 8.91% (active) | 3.63% (active) | -24.2% (active) | 7.1% (active) |  | -82.5% (active)
CC(C)Cn1cnc2c(NCn3nc(-c4cc(Cl)cc(Cl)c4Cl)n(/N=C/c4ccc(Cl)cc4)c3=S)nc3ccccc3c21 | 80.9% | 73.4% | 81.6% | 79.4% | 99.1% | 45% | 77.9% | 90.7% | 94.6%
COc1c(Br)cc(C(c2cc(Br)c(OC)c(Br)c2)c2ccccc2C(=O)O)cc1Br | 97.3% | 99.8% | 102% | 94.1% | 105% | 55.7% | 98.7% | 100% | 110%
CC(=O)OC1Oc2cc(C)c(C)cc2-c2oc(=O)c(-c3ccccc3)cc21 (stereo not given) | 46.3% | -6.38% (active) | 33.5% | 48% | 4.89% (active) | -41.5% (active) | 24.8% | 33.5% | 0.826% (active)
O=C1/C(=C/c2ccccc2Cl)CCc2ccccc21 | 102% | 106% | 101% | 106% | 104% | 90.7% | 83.5% | 102% | 115%
Cc1ccc2c(c1)C(=O)/C(=C\Nc1ccc(C(N)=O)cc1)C(O)O2 (stereo not given) | 114% | 154% | 95.8% | 88.3% | 111% | -17.9% (active) | 114% | 110% | 108%
Nc1ccc2c(c1)C(=O)c1cc(Cl)c(Cl)cc1-2 | 88.8% | 83.1% | 117% | 94.2% | 105% | 72.2% | 90.7% | 91.4% | 83.5%
O=C1NC(=O)/C(=C/c2ccc(Cl)cc2Cl)N1 | 91.2% | 99.4% | 104% | 99.1% | 109% | 81.2% | 101% | 109% | 100%
Cc1ccc(NC(=O)c2sc3nc4c(cc3c2N)C(=O)CCC4)cc1 | 64.9% | 83.7% | 55.8% | 114% | 29% | 48.1% | 37% | 94.5% | 23.9%
O=C(Nc1nc2ccc(OC(F)(F)F)cc2s1)c1ccc(F)cc1 | -34.7% (active) | 20.6% | 30% | 26.1% | -13.1% (active) | -14% (active) | 14.5% | 16.2% | -17.4% (active)
CCCCCCCCN(CCO)CCCCCCCC | 103% | 92.8% | 96.1% | 103% | 106% | 97% | 99.7% | 101% | 107%
